Test [1] can be described thus: CCTE_Shafer_MEA_acute_burst_number: CCTE's Neural Acute Assay for Single-Electrode Bursts, Shafer Lab (AID 2284013). The method, boiled down: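 Burst totals were derived with adaptive spike detection (8x rms threshold) on filtered signals from rat cortical cultures; change relative to pre-treatment baseline after 40-min compound exposure (0.03-40 uM) was fitted in the negative direction against DMSO.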

Test [2] is described as follows: CCTE_Shafer_MEA_acute_burst_duration_mean: CCTE's Neural Acute Assay for Mean Burst Duration, Shafer Lab (AID 2284014).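 Further: hits are decreases in mean burst duration relative to DMSO controls.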 The method, boiled down:
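Acute exposure of mature rat cortical networks (DIV 13 or 15) grown on microelectrode arrays to 0.03-40 uM compound. Mean burst duration compared with the 40-min pre-dose baseline over a 40-min post-dose recording at 37 C.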

Test [3] can be described thus: CCTE_Shafer_MEA_acute_per_burst_spike_number_mean: CCTE's Neural Acute Assay for Average Number of Spikes Per Burst, Shafer Lab (AID 2284015).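 Further: hits are decreases in mean spikes per burst versus baseline.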 The method, boiled down: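 Primary rat cortical neurons on 48-well MEA plates, treated on DIV 13 or 15 at 0.03-40 uM. Spontaneous activity recorded 40 min before and 40 min after compound at 37 C; percent change in mean spikes per single-electrode burst per well, fitted in the loss direction versus DMSO.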

Test [4] can be described thus: CCTE_Shafer_MEA_acute_interburst_interval_mean: CCTE's Neural Acute Assay for Mean Interburst Interval, Shafer Lab (AID 2284016).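 Further: percent change of mean interburst interval versus each well's own pre-dose baseline; curves fitted for decrease in interburst interval relative to DMSO.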 The method, boiled down:
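Primary rat cortical neurons on 16-electrode MEA wells were recorded 40 min at baseline on DIV 13 or 15, then 40 min after compound (0.03-40 uM), at 37 C. Value is percent change in mean interburst interval per well, DMSO as negative control.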

A short description of test [5]: CCTE_Shafer_MEA_acute_burst_percentage_mean: CCTE's Neural Acute Assay for Percentage of Spikes in a Burst, Shafer Lab (AID 2284017). The method, boiled down: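 Primary rat cortical neurons on 16-electrode MEA wells; 40 min baseline recorded at DIV 13 or 15, then 40 min after compound (0.03-40 uM) at 37 C. Well-mean fraction of spikes in single-electrode bursts; percent change from baseline, DMSO as negative control.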

Test [6] is described as follows: CCTE_Shafer_MEA_acute_burst_percentage_std: CCTE's Neural Acute Assay for Standard Deviation of Burst Percentage, Shafer Lab (AID 2284018).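 Further: fitted in the negative direction so actives lower burst percentage SD.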 The method, boiled down:
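Primary rat cortical neurons on 16-electrode MEA wells were recorded 40 min at baseline (DIV 13 or 15), then 40 min after compound (0.03-40 uM), at 37 C. Well value is SD across electrodes of spikes-in-bursts/total spikes; endpoint is percent change, DMSO-referenced.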

Test [7] is described as follows: CCTE_Shafer_MEA_acute_per_network_burst_spike_number_mean: CCTE's Neural Acute Assay for Average Number of Spikes in a Network Burst, Shafer Lab (AID 2284019). The method, boiled down: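 Acute exposure of rat primary cortical networks (DIV 13/15) on MEAs; adaptive spike detection at 8x rms noise, 37 C. Percent change in spikes per network burst after 40 min with compound (0.03-40 uM), negative direction vs DMSO.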

Test [8] is described as follows: CCTE_Shafer_MEA_acute_per_network_burst_spike_number_std: CCTE's Neural Acute Assay for Standard Deviation of Number of Spikes in a Network Burst, Shafer Lab (AID 2284020).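 Further: fitted for decrease in spike-number SD versus DMSO so actives lower it.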 The method, boiled down:
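Acute MEA exposure, rat cortical neurons, 0.03-40 uM. Per-well % change versus own baseline; DMSO as negative control.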

A short description of test [9]: CCTE_Shafer_MEA_acute_per_network_burst_electrodes_number_mean: CCTE's Neural Acute Assay for Mean Number of Electrodes in a Network Burst, Shafer Lab (AID 2284021).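 Further: curves fitted for decreases only so hits reduce electrodes per burst.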 The method, boiled down: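 Primary rat cortical networks, mwMEA, 37 C. 20 min stabilization, 40 min baseline, compound 0.03-40 uM, 40 min re-record. Wells need >=10 active electrodes; percent change per well, negative fitting direction.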

A short description of test [10]: CCTE_Shafer_MEA_acute_network_burst_percentage: CCTE's Neural Acute Assay for Percentage of Network Bursts, Shafer Lab (AID 2284022).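 Further: curves fitted for loss so actives lower network burst percentage.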 The method, boiled down: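 Readout is the fraction of spikes falling in network bursts, expressed as per-well percent change from a 40-min pre-exposure baseline. Primary rat cortical neurons on MEA were exposed to 0.03-40 uM compound on DIV 13 or 15 and recorded for 40 min at 37 C.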

One may read the AC50 as the concentration at which the activity in the assay is half-maximal.

Structures are written as SMILES. Active and inactive are the calls of the source. How the source made its calls: active means hit-call score of the fitted dose curve at least 0.9, where 1 is the maximum; inactive means score below 0.9.

On to `CCCCC(CC)COP(=O)(O)OCC(CC)CCCC` (stereo not given), for which, in test [1], the AC50 is 3 nM (active). Further, the outcome in [2], in test [3], in test [4], in test [5], in test [6] and in [7] was inactive. In addition, the result in test [8], in [9] and in [10] was inactive.
On to `CCCCCCOC(=O)c1ccccc1O`, for which the compound was classed as inactive in [1], in test [2], in test [3], in test [4], in test [5] and in test [6]. The call in test [7], in test [8], in test [9] and in [10] was inactive.

Values taken from PubChem BioAssay (EPA / NIEHS).
